A short description of assay [1]: Nuclear factor erythroid 2-related factor 2/antioxidant responsive element (Nrf2/ARE) small molecule agonists: qHTS cell viability counter screen in human keratinocytes (AID 1919968; active means well fitted curve in the direction sought with a large enough effect in the repeat runs; an effect the other way counts as inactive or inconclusive; further: nearly all actives have a fitted effect of over 55% in size; further: potency means the concentration at half of the fitted maximal effect). Put shortly:
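Seed 1,500 KeratinoSens cells per well, then incubate 5 h at 37 C/5% CO2. Add compounds in DMSO and incubate 23 h. Add CellTiter-Fluor, wait 1 h and read fluorescence.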

Assay [2] deals with Gonadotropin-releasing hormone receptor (Homo sapiens) (UniProt P30968). Put plainly: Human gonadotropin-releasing hormone receptor (GnRHR) small molecule agonists, calcium flux assay in GnRHR-HEK293 cells (AID 1920063). Further: nearly all actives have a fitted effect of over 35% in size. An outline of the steps: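 Cells: HEK293 stably expressing human GnRHR. Steps: overnight (18 h) culture, 1 h calcium dye loading at 37 C, compound addition, kinetic fluorescence read at 480/540 nm. Each compound tested at 15 concentrations in triplicate.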
Sequence of Gonadotropin-releasing hormone receptor (Homo sapiens) (P30968 whole entry, looked up): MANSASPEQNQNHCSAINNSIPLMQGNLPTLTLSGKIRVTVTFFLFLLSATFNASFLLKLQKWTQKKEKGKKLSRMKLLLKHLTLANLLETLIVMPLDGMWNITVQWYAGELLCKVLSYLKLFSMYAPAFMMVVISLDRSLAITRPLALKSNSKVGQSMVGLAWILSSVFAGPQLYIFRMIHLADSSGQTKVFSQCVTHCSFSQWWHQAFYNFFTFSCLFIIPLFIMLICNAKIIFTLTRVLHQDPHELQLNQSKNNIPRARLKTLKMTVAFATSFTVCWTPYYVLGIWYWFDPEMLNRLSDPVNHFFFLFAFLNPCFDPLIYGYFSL

Assay [3] deals with KiSS-1 receptor (Homo sapiens) (UniProt Q969F8). Put plainly: Human kisspeptin (KISS1R) small molecule agonists, calcium flux assay in KISS1R-HEK293 cells (AID 1920064; active means well fitted curve in the direction sought with a large enough effect in the repeat runs; an effect the other way counts as inactive or inconclusive). Put shortly: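 Cells plated and incubated 18 h; dye added, 1 h at 37 C; compounds in DMSO pinned in; signal read at 480/540 nm every second for 3 min. Each compound tested at 15 concentrations in triplicate.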
Sequence of KiSS-1 receptor (Homo sapiens) (Q969F8 whole entry, looked up): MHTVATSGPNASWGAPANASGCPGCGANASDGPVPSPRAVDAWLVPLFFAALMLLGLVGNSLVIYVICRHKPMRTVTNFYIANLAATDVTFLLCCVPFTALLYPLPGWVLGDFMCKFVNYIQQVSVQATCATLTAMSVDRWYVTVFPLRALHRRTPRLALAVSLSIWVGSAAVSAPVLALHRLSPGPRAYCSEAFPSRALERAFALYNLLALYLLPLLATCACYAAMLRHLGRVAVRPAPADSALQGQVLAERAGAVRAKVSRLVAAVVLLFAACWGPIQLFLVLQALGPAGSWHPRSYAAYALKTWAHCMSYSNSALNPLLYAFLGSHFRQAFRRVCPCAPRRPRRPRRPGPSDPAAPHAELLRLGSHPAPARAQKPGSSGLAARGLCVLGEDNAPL

A short description of assay [4]: G protein-coupled receptor (GPCR) small molecule agonists, calcium flux assay: HEK293 wild type cell line counter screen (AID 1920065). An outline of the steps:
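Counter-screen of the Tox21 10K library for non-specific calcium release: dye-loaded cells received compounds in DMSO and were monitored by kinetic fluorescence (480/540 nm, 3 min). Fifteen concentrations, run in triplicate.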

Assay [5] in a line: p53 small molecule agonists, cell-based qHTS assay with human liver microsomes (AID 1963577).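 Further: p53 response element beta-lactamase reporter cells with liver microsomes plus NADPH.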 An outline of the steps:
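HLM-supplemented p53RE-bla reporter assay: 16 h compound exposure at 37 C, microsomes and NADPH each 0.5 mg/mL final, read by fluorescence intensity.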

The nature of assay [6]: p53 small molecule agonists, cell-based qHTS assay with rat liver microsomes (AID 1963578). Put shortly:
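Quantitative HTS of the Tox21 10K library: p53RE-bla cells, rat liver microsomes plus NADPH at 0.5 mg/mL final each, 16 h at 37 C, beta-lactamase fluorescence detection.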

Assay [7] is described as follows: p53 small molecule agonists, cell-based qHTS assay with rat liver microsomes: qHTS cell viability counter screen (AID 1963580). Further: nearly all actives have a fitted effect of over 45% in size. An outline of the steps: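 Viability is assessed in parallel with the p53 reporter read: HCT-116 p53RE-bla cells receive compounds plus rat microsomes and NADPH (0.5 mg/mL final apiece), incubate 16 h at 37 C, and then CellTiter-Glo luminescence is recorded.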

The nature of assay [8]: p53 small molecule agonists, cell-based qHTS assay: qHTS cell viability counter screen (AID 1963581). Further: nearly all actives have a fitted effect of over 45% in size. Further: potency means the concentration at half of the fitted maximal effect. An outline of the steps: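 Cells: HCT-116 with p53 response element-driven beta-lactamase. Treatment: 16 h, 37 C, compounds in DMSO. Read: CellTiter-Glo luminescence after 30 min RT.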
The nature of assay [9]: cAMP Responsive Elements (CRE) small molecule agonists, cell-based qHTS assay (AID 1963590). An outline of the steps:
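Agonist mode qHTS in CRE-bla HEK 293T cells: compounds dosed from DMSO for 3 h at 37 C/5% CO2, followed by LiveBLAzer B/G FRET substrate for 2 h at room temperature.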

Assay [10] in a line: cAMP Responsive Elements (CRE) small molecule antagonists, cell-based qHTS assay (AID 1963591; active means well fitted inhibition curve with a large enough effect in the signal ratio in the repeat runs, not every such curve was filed as active; the % refers to the signal ratio). Put shortly: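 Antagonist mode: test compounds are co-incubated with the adenylyl cyclase activator NKH477 (0.25 uM final) on CRE-bla HEK293T cells for 3 h at 37 °C, followed by LiveBLAzer substrate loading.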
The target of assay [11] is Beta-2 adrenergic receptor (Homo sapiens) (UniProt P07550). Put plainly: Adrenergic beta2 receptor (ADRB2) small molecule antagonists, cell-based qHTS assay (AID 1963592). Further: series mostly up to about 92 µM; nearly all actives have a fitted effect of over 50% in size. An outline of the steps: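 Cells (CHO, stable ADRB2 overexpression) incubated 18-20hr at 37C; compounds added from DMSO; agonist mix (1nM isoproterenol, 100uM IBMX, 25uM Ro-20-1724) added; 0.5hr RT; d2-cAMP and anti-cAMP-cryptate added; 1hr RT; 665/615 nm read.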
Sequence of Beta-2 adrenergic receptor (Homo sapiens) (P07550 whole entry, looked up): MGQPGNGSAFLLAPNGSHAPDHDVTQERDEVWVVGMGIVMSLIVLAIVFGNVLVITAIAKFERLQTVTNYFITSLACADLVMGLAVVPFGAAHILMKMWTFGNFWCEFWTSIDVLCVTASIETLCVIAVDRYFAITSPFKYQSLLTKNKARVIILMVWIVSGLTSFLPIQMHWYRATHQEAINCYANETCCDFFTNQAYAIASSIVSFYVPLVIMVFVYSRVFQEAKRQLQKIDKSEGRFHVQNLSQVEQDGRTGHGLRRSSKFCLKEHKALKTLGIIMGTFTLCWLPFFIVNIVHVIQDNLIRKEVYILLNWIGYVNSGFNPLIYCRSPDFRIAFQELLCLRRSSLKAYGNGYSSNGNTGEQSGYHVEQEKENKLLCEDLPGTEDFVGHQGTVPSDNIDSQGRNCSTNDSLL

The target of assay [12] is D(2) dopamine receptor (Homo sapiens) (UniProt P14416). As to the kind of experiment: Dopamine D2 receptor (DRD2) small molecule agonists, cell-based qHTS assay (AID 1963594). Further: nearly all actives have a fitted effect of over 35% in size. An outline of the steps: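 HEK293 cells stably expressing human DRD2, pre-treated with PDE inhibitor Ro20-1724 (0.1 mM final) and compound 10 min at room temperature, then stimulated with NKH477 (200nM […]) for 30 min. cAMP read by HTRF (665/620 nm).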
Sequence of D(2) dopamine receptor (Homo sapiens) (P14416 whole entry, looked up): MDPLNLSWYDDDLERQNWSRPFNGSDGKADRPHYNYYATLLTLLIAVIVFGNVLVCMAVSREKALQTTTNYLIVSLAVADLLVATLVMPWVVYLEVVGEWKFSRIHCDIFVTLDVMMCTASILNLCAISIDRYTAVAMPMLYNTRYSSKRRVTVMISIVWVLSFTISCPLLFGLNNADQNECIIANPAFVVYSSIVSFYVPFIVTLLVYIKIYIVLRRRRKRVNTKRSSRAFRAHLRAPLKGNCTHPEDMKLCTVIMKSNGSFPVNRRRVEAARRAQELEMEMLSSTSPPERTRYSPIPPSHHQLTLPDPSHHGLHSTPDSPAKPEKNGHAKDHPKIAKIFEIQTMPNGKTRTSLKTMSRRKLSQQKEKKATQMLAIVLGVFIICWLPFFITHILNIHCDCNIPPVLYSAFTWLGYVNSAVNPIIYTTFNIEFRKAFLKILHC

Assay [13] has the same target. As to the kind of experiment: Dopamine D2 receptor (DRD2) small molecule antagonists, cell-based qHTS assay (AID 1963595; active means well fitted inhibition curve with a large enough effect in the signal ratio in the repeat runs, with a control signal flat; the % refers to the signal ratio). Put shortly:
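DRD2-HEK293; 0.1 mM Ro20-1724; cpd 10 min RT; NKH477 200 nM + quinpirole 12 nM, 30 min RT; HTRF cAMP (cAMP-d2/anti-cAMP cryptate), 665/620 nm ratio after 1 h.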

A short description of assay [14]: p53 small molecule agonists, cell-based qHTS assay with human liver microsomes: qHTS cell viability counter screen (AID 1963579). Further: nearly all actives have a fitted effect of over 45% in size. Further: potency means the concentration at half of the fitted maximal effect. Put shortly:
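Viability of p53RE-bla cells is measured as CellTiter-Glo luminescence following a 16 h, 37 C incubation with compound, liver microsomes from human donors and NADPH.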

Assay [15] in a line: p53 small molecule agonists, cell-based qHTS assay (AID 1963582; active means well fitted activation curve with a large enough effect in the signal ratio in the repeat runs, not every such curve was filed as active; the % refers to the signal ratio). Put shortly:
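Quantitative HTS in p53RE-bla cells: after a 5 h settling period, compounds delivered in DMSO were left on cells for 16 h at 37 C, and reporter induction was measured as fluorescence following 2 h substrate loading.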

Assay [16] deals with 5-hydroxytryptamine receptor 2A (Homo sapiens) (UniProt P28223). As to the kind of experiment: 5-hydroxytryptamine receptor 2A (HTR2A) small molecule agonists, cell-based qHTS assay (AID 1963587). Further: nearly all actives have a fitted effect of over 30% in size. Put shortly:
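CHO cells stably expressing human HTR2A, plated 18 h, loaded with calcium dye 1 h at 37 C. Agonist mode: compounds added and intracellular calcium fluorescence recorded kinetically for 2 min at 1 sec intervals.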

For assay [17], the target named is Muscarinic acetylcholine receptor M1 (Homo sapiens) (UniProt P11229). Put plainly: Cholinergic receptor muscarinic 1 (CHRM1) small molecule antagonists, cell-based qHTS assay (AID 1963588). Further: nearly all actives have a fitted effect of over 40% in size. An outline of the steps: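 CHRM1-CHO calcium-flux assay, antagonist mode. Cells were seeded 18 h, dye-loaded 1 h at 37 C and given compound for 5 min at RT, then acetylcholine was added at 50nM. FDSS fluorescence was read 3 min; 15 concentrations, three runs.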
Sequence of Muscarinic acetylcholine receptor M1 (Homo sapiens) (P11229 whole entry, looked up): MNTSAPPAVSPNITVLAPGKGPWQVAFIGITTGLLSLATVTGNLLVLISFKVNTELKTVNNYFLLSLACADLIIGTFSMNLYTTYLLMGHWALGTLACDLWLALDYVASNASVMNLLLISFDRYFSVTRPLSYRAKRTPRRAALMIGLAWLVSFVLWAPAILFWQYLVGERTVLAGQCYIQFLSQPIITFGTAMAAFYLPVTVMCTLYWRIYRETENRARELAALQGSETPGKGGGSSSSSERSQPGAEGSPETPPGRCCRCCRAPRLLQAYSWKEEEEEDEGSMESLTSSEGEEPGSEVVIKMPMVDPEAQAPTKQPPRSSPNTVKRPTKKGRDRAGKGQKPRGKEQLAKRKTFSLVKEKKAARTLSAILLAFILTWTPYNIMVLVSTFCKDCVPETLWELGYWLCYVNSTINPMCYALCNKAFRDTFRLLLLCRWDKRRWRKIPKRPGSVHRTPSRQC

Assay [18] has the same target. Put plainly: Cholinergic receptor muscarinic 1 (CHRM1) small molecule agonists, cell-based qHTS assay (AID 1963589). Further: nearly all actives have a fitted effect of over 35% in size. An outline of the steps:
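Agonist-mode qHTS in CHO cells stably carrying human muscarinic M1. Intracellular calcium is tracked by fluorescence every second after compound transfer; each compound runs at 15 concentrations in three independent runs.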

Assay [19] addresses 5-hydroxytryptamine receptor 2A (Homo sapiens) (UniProt P28223). Put plainly: 5-hydroxytryptamine receptor 2A (HTR2A) small molecule antagonists, cell-based qHTS assay (AID 1963586). Further: nearly all actives have a fitted effect of over 45% in size. An outline of the steps:
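Antagonist-mode intracellular calcium assay: DOI (4 nM) added after 5 min compound pre-incubation at room temperature to dye-loaded HTR2A-CHO cells. Fluorescence followed for 3 min, sampled every second.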

Structures are written as SMILES. Results filed as inconclusive are left out. Activity calls are given as the source filed them. Unless noted, the call rests on the fitted dose curve.

Sequence of 5-hydroxytryptamine receptor 2A (Homo sapiens) (P28223 whole entry, looked up): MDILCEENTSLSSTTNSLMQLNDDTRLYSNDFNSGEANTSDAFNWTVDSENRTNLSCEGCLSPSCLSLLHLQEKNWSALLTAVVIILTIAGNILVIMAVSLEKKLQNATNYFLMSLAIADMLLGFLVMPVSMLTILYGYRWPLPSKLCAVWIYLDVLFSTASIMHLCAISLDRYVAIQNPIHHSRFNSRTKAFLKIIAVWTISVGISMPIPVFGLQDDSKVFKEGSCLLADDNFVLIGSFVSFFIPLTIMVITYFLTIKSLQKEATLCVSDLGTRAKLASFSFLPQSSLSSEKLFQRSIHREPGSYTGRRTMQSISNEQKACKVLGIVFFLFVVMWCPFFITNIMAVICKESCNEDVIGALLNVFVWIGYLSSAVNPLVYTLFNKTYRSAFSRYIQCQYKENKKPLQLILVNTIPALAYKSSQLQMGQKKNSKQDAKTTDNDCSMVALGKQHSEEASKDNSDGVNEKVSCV

Turning to `CCS(=O)(=O)CCn1c([N+](=O)[O-])cnc1C`, the Potency result in assay [1], in assay [2], in assay [5], in [6], in [7] and in assay [8] was “inactive” each time. For the same molecule, the Potency result in assay [9], in assay [10], in [11], in assay [12] and in [13] was “inactive” throughout. Moreover, the result in assay [3] and in assay [4] was inactive.

Regarding `c1ccc(CCNc2nc(-c3ccccc3)cs2)cc1`, the Potency entry in [1], in [2], in [5], in assay [6], in assay [14] and in assay [7] was “inactive” in each case. In addition, the Potency result in [15], in assay [16], in assay [17], in assay [18], in assay [9] and in assay [10] was “inactive” in each case. Moreover, the Potency result in [12] was “inactive”. Moreover, the outcome in assay [3] and in assay [4] was inactive.

Take `CCCCCOc1ccc(C2SC(=O)NC2=O)cc1OCC` (stereo unspecified): the Potency entry in assay [1], in assay [2], in [5], in assay [6], in [14] and in assay [7] was “inactive” throughout. The Potency result in assay [8], in [19], in assay [16], in assay [17], in assay [18] and in assay [11] was “inactive” throughout. For the same molecule, the Potency entry in assay [12] and in assay [13] was “inactive” throughout. For the same molecule, the outcome in [3] and in assay [4] was inactive.

In the case of `COc1cc(-c2nc(NC(=O)c3cc4cc(C)cc(C)c4n3CC(=O)O)sc2CCC2CCCCC2)c(OC)cc1Cl`, the Potency is 17.7 µM (active) in [1] and 6.65 µM (active) in assay [8]. In addition, the Potency entry in [2], in assay [5], in assay [6], in [14], in assay [19] and in [16] was “inactive” each time. Besides, the Potency result in assay [17], in [18], in [11], in assay [12] and in assay [13] was “inactive” each time. In addition, the outcome in [3] and in assay [4] was inactive.

Consider `Nc1cc([N+](=O)[O-])cc(Cl)c1O`, for which the Potency result in [1], in [2], in [5], in assay [6], in assay [14] and in [8] was “inactive” throughout. For the same molecule, the Potency entry in [15], in assay [16], in assay [17], in assay [18], in [9] and in assay [10] was “inactive” in each case. Also, the Potency result in assay [11], in assay [12] and in assay [13] was “inactive” throughout. Also, the outcome in assay [3] and in assay [4] was inactive.

As for `COc1ccc(C(=O)c2ccc(OC)cc2O)c(O)c1`, the Potency entry in assay [1], in [2], in [5], in assay [6], in [14] and in assay [7] was “inactive” each time. The Potency result in assay [8], in [19], in [16], in [17], in assay [18] and in assay [10] was “inactive” in each case. Also, the Potency result in assay [11], in assay [12] and in assay [13] was “inactive” each time. The outcome in assay [3] and in assay [4] was inactive.

As for `Cc1cc(F)ccc1-c1cc(N2CC[C@@H](O)[C@H]2CO)ncc1N(C)C(=O)C(C)(C)c1cc(C(F)(F)F)cc(C(F)(F)F)c1`, the Potency is 19 µM (active) in assay [1], 14.3 µM (active) in assay [14] and 16 µM (active) in assay [8]. Moreover, the Potency entry in assay [2], in assay [5], in [6], in [19], in [16] and in assay [18] was “inactive” each time. For the same molecule, the Potency result in [12] and in [13] was “inactive” throughout. In addition, the outcome in assay [3] and in assay [4] was inactive.
